High-throughput results deposited in PubChem by several laboratories.
MT1-MMP txn act = MT1-MMP promoter reporter activation – cell-based, luciferase luminescence, primary screen; HT1080 MT1-MMP promoter luciferase reporter, overnight; hits give high values; activation factor at 10 µM; actives 0.16% (n = 86,000); AID 750, 2007;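 active means activation factor of at least 2 for MT1-MMP transcription at 10 µM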
E coli RNAP = E. coli RNAP inhibitors, biochemical | DNA-directed RNA polymerase subunit beta (Escherichia coli (strain K12)), P0A8V2 | E. coli RNA polymerase, fluorescence transcription assay | inhibition, %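 (tested at 10 µM)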 | actives 0.2% (n = 62,000) | AID 559, 2006; in the data active means inhibition above about 20%;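 further: 0% = enzyme without compound and 100% = no enzyme blank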
FXIa mix inh = FXIa protease inhibitors in compound pools, primary screen, biochemical, 10-compound mixtures; inhibition, % at 5 µM; purified FXIa, fluorogenic substrate, pooled mixtures; actives 0.19% (n = 62,000);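 further: each value is inhibition by a whole ten-compound pool holding the compound; 0% = enzyme with no mixture and 100% = wells lacking enzyme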
MMP13 inh = human MMP13 inhibitors, primary screen, biochemical, FRET peptide cleavage. Collagenase 3 (Homo sapiens), P45452. MMP-13 fTHP FRET cleavage, Mca fluorescence. inhibition, % at 4 µM. actives 0.07% (n = 65,000);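 active means inhibition above the mean of compound-free control plate wells plus 3 SD, cut at about 14% in these data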;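 further: 0% = DMSO wells and 100% = wells with reference MMP-13 inhibitor after basal subtraction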
FXIIa mix inh = human factor XIIa inhibitors, primary screen, biochemical, pooled compound mixtures, fluorogenic substrate; purified FXIIa; inhibition, % at 5 µM; actives 0.2% (n = 62,000); Coagulation factor XII (Homo sapiens), P00748;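 further: 0% = enzyme without compound and 100% = no enzyme blank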
WNV NS2B-NS3 inh = inhibitors of WNV NS2B-NS3 protease, primary screen, biochemical, fluorogenic substrate. Genome polyprotein (West Nile virus), P06935. fluorogenic substrate Ex360/Em465; hits give low values. z-score (test concentration not listed). actives 0.18% (n = 65,000). AID 577, 2007; in the data active means z-score below about -3
Target sequence (P06935 1371-1501 limits assumed): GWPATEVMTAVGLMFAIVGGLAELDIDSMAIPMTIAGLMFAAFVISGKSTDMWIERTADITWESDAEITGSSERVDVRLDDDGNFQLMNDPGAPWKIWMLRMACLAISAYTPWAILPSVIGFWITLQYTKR
Target sequence (P06935 1502-1679 limits assumed): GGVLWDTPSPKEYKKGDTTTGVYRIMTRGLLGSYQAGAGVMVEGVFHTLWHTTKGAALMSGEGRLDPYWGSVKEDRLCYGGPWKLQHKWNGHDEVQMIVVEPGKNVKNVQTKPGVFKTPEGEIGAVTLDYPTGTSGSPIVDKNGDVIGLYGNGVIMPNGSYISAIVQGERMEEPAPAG
Active calls of the source: *; x = no result given. Sampled rows, rich in hits. Any-hit rate of the full collection: about 0.69%. Unless noted, no stated cut-off is given here; in the data, active means inhibition above about 20% (passing the limit was not always enough); inactive means the rest.

SMILES	MT1-MMP txn act	E coli RNAP	FXIa mix inh	MMP13 inh	FXIIa mix inh	WNV NS2B-NS3 inh
CCCCn1c(O)c(C(CC)=NCCCN(C)C)c(=O)[nH]c1=O	1.1	21*	-3	1	-13	-0.05
O=C1NC(=O)C(CCc2ccncc2)(Cc2ccc3c(c2)OCO3)C(=O)N1CCc1ccccc1 (centres undefined)	1	x	x	x	x	x
C=C(CC1(C(C)NP(=O)(c2ccccc2)c2ccccc2)CC1)c1ccccc1 (centres undefined)	1.1	x	x	x	x	x
c1ccc2cc3cc4ccccc4cc3cc2c1	1.8	x	x	x	x	x
CCNCC1(c2ccc(OC)c(OC)c2)CCCC1	1	3	-5	0	10	-4.8*
O=C(NC1(C(F)(F)F)Oc2ccc(Cl)cc2O1)N1CCC2(CC1)OCCO2 (centres undefined)	x	22*	-23	5	-13	1.2
O=C(NCC(c1cccnc1)N1CCN(c2ccccc2F)CC1)Oc1ccccc1 (centres undefined)	x	5	3	3	3	0.38
O=C1NC(=O)C(CCc2ccncc2)(C2CCCCC2)C(=O)N1	1.1	10	9	52*	6	0.2
COc1ccc(N2CCN(C(CNC(=O)Oc3ccccc3)c3cccnc3)CC2)cc1 (centres undefined)	1.1	x	x	-6	x	-7.2*
CCOP(=O)(OCC)C(NC(=O)C(Cl)Cl)C(Cl)(Cl)Cl (centres undefined)	1	x	x	x	x	x
COP(=O)(OC)C(O)C(Cl)(Cl)Cl (centres undefined)	1.1	8	5	2	-1	-3.4*
CCCN1[C@H](C(=O)OC)C[C@@H]2CC[C@@H](O)C[C@@H]21	1	x	x	x	x	x
